Data from ChEMBL document CHEMBL3988442, “University of Dundee, Small-Polar-MMV Screening Library” (2021).
For some assays here: Entries with a potency or affinity are not part of this list.

Legend:
Design in all cases: scale not given: direction of the effect not stated beside the values
[1] = biological target: Protein translocase subunit SecA (Escherichia coli (strain K12)) (UniProt P10408); assay: Assay to Identify E. coli SecA ATPase Inhibitors; format: functional; conditions: 30 µM
[2] = biological target: T1, Ubiquitin-activating enzyme e1, putative (Leishmania donovani (strain BPK282A1)) (UniProt E9BSI1); assay: Leishmania donovani Ubiquitin Activating Enzyme (LdE1); format: functional; conditions: 30 µM
T1 sequence (whole entry): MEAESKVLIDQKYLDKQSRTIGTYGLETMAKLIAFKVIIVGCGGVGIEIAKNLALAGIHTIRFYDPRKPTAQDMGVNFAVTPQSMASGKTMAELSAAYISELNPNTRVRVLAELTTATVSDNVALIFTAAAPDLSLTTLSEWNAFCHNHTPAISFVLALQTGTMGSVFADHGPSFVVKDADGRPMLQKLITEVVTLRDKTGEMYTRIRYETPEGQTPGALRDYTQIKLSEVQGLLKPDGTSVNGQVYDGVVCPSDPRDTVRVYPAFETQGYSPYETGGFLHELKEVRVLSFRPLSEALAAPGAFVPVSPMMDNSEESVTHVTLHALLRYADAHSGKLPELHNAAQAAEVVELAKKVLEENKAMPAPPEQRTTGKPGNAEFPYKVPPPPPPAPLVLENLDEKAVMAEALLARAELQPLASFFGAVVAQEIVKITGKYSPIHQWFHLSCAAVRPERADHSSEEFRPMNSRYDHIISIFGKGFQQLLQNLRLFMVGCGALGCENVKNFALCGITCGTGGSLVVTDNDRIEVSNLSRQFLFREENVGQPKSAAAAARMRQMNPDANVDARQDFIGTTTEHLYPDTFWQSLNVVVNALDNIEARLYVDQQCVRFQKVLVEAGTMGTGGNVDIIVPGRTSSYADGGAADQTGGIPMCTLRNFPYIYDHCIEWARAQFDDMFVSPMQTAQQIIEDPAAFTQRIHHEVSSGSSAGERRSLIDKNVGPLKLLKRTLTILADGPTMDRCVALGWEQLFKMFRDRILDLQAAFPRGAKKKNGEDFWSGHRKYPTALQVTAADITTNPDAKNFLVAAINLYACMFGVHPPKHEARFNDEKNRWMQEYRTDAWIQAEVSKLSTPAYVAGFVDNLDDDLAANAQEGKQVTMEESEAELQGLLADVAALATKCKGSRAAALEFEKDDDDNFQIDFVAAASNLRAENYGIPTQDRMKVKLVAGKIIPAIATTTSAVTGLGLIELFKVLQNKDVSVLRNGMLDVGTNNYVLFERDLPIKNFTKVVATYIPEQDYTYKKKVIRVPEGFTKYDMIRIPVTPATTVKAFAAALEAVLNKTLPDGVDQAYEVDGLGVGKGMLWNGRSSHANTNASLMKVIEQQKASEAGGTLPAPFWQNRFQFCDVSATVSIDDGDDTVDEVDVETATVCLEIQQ

[3] = biological target: AMP-activated protein kinase, AMPK (Homo sapiens) (UniProt P54646+O43741+P54619+Q9UGJ0+Q9Y478+Q13131+Q9UGI9); assay: AMP-dependent Kinase enzyme assay. An in vitro enzyme assay that detects ADP turnover that is directly proportional to AMPK activity. This uses naive AMPK that is activated during the assay with MK-8722; format: functional; conditions: 30 µM
[4] = biological target: Sialic acid-binding Ig-like lectin 9 (Homo sapiens) (UniProt Q9Y336); assay: Hs-Siglec9 ALPHAscreen SOP 20170721; conditions: 10 µM
Sialic acid-binding Ig-like lectin 9 (Homo sapiens), sequence (Q9Y336 whole entry): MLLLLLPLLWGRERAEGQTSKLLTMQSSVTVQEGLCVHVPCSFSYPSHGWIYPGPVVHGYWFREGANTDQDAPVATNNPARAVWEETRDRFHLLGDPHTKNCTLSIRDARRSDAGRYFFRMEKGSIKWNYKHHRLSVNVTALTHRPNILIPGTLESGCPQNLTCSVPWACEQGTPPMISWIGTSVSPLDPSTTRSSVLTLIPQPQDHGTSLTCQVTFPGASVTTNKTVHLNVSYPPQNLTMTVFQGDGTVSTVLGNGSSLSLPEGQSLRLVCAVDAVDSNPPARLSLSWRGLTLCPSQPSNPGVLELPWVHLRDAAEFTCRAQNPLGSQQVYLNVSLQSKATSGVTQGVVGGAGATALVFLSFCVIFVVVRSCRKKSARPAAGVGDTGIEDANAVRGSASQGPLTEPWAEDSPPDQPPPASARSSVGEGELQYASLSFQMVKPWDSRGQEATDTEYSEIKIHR

Trypanosoma cruzi = assay: Trypanosoma cruzi phosphomannomutase and mannose-1-phosphate guanylyltransferase assay; format: functional; conditions: 10 µM
[5] = biological target: T2, Arginase-2, mitochondrial (Homo sapiens) (UniProt P78540); assay: in vitro enzyme assay to detect the production of urea directly proportional to the activity of Arginase II; format: functional; conditions: 33.3 µM; note: in the data most compounds retested in dose-response had high values
T2 sequence (whole entry): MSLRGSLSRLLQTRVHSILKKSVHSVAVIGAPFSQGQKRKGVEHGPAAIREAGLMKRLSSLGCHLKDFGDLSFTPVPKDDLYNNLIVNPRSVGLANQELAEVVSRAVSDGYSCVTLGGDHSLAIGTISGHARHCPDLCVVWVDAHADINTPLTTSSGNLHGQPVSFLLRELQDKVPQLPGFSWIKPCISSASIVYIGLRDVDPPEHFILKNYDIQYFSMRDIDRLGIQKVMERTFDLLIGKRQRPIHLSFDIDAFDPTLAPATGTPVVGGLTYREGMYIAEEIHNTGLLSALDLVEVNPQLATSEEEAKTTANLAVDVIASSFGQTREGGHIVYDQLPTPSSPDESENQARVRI

[6] = biological target: T3, Proteasome subunit beta (Trypanosoma cruzi) (UniProt O96673); assay: Trypanosoma cruzi proteasome chymotrypsin-like activity (TcProtChymo) assay.; note: in the data most compounds retested in dose-response had high values; format: functional; conditions: 9.37 µM
T3 sequence (whole entry): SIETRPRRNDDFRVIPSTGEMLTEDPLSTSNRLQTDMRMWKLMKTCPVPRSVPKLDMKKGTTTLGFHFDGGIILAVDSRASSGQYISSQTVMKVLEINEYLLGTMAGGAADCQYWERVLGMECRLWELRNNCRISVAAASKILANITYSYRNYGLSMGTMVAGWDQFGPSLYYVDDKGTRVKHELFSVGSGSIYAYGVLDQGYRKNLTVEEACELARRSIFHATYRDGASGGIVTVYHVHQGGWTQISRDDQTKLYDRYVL

Homo sapiens = species on record: Homo sapiens; assay: To identify inhibition of the IFN signalling (Jak-Stat) pathway via expression of an eGFP reporter gene under the control of an IFN-stimulated response element (ISRE) containing MxA promoter.; format: functional; conditions: 30 µM
[7] = biological target: T4, Tyrosyl-tRNA synthetase, putative (Trypanosoma cruzi (strain CL Brener)) (UniProt Q4DSP6); assay: Trypanosoma cruzi tyrosyl tRNA synthetase (TcYRS) _High Tyrosine SOP; format: functional; conditions: 30 µM; note: in the data most compounds retested in dose-response had high values
T4 sequence (whole entry): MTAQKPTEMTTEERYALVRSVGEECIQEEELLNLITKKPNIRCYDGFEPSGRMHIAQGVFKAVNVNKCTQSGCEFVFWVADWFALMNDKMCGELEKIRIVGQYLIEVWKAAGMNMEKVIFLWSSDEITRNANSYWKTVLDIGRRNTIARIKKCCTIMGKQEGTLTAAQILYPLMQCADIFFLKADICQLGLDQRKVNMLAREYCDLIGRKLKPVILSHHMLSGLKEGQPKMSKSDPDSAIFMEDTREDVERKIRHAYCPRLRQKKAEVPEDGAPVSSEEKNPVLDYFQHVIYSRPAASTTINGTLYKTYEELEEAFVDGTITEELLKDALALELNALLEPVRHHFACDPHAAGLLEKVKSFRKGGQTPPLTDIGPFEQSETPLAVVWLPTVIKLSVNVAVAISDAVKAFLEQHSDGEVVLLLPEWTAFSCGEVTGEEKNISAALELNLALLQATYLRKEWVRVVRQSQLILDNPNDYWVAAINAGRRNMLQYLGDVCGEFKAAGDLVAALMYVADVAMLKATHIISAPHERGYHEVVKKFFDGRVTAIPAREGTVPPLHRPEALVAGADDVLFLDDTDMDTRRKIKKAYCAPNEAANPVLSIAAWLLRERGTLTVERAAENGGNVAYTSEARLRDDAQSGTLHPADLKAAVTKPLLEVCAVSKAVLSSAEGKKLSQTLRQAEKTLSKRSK

[8] = biological target: T4, Tyrosyl-tRNA synthetase, putative (Trypanosoma cruzi (strain CL Brener)); assay: Trypanosoma cruzi tyrosyl tRNA synthetase (TcYRS) SOP; format: functional; conditions: 30 µM
[9] = biological target: Chromo domain-containing protein 1 (Saccharomyces cerevisiae (strain ATCC 204508 / S288c) (Baker's yeast)) (UniProt P32657); assay: ScCHD-1 Enzyme Inhibition Assay; format: functional; conditions: 30 µM; note: in the data most compounds retested in dose-response had high values
Chromo domain-containing protein 1 (Saccharomyces cerevisiae (strain ATCC 204508 / S288c) (Baker's yeast)), sequence (P32657 whole entry, the tested form may be a part): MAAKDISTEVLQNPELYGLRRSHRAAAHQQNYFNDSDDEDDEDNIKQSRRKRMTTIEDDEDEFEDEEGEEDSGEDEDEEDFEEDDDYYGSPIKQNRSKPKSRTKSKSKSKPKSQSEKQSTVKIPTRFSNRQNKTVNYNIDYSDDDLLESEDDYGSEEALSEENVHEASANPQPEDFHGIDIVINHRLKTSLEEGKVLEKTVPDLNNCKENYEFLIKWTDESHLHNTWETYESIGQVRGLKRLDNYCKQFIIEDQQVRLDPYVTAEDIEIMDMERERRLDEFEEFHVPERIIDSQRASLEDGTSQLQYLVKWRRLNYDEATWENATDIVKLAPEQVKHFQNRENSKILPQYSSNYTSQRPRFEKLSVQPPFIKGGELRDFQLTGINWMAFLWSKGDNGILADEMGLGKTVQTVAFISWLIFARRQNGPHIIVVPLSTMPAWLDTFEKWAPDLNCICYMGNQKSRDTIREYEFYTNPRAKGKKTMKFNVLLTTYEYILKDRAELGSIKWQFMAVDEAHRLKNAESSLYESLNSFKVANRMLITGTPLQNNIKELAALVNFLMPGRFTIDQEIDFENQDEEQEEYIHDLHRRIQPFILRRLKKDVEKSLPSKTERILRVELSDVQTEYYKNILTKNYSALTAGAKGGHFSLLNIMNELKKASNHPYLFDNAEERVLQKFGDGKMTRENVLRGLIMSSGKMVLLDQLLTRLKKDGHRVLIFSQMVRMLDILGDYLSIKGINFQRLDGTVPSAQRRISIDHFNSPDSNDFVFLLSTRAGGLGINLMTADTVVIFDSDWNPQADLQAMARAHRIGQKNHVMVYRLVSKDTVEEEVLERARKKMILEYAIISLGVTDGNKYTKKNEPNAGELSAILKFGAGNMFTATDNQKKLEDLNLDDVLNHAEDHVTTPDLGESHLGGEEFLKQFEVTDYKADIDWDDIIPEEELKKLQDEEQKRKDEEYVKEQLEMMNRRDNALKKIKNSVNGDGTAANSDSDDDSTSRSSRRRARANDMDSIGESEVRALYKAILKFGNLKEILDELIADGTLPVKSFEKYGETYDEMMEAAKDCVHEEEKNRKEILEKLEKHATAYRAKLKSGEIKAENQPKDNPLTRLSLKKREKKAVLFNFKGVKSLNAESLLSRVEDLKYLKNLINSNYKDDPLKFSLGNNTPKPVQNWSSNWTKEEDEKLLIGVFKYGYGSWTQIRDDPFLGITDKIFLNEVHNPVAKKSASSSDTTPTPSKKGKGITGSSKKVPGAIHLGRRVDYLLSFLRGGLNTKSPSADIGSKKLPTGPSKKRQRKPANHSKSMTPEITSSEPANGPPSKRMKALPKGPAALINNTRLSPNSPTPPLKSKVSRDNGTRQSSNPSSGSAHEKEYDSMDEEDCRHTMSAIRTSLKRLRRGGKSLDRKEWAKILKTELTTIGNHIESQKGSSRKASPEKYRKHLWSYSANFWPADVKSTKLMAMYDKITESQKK

Protein translocase subunit SecA (Escherichia coli (strain K12)), sequence (P10408 whole entry): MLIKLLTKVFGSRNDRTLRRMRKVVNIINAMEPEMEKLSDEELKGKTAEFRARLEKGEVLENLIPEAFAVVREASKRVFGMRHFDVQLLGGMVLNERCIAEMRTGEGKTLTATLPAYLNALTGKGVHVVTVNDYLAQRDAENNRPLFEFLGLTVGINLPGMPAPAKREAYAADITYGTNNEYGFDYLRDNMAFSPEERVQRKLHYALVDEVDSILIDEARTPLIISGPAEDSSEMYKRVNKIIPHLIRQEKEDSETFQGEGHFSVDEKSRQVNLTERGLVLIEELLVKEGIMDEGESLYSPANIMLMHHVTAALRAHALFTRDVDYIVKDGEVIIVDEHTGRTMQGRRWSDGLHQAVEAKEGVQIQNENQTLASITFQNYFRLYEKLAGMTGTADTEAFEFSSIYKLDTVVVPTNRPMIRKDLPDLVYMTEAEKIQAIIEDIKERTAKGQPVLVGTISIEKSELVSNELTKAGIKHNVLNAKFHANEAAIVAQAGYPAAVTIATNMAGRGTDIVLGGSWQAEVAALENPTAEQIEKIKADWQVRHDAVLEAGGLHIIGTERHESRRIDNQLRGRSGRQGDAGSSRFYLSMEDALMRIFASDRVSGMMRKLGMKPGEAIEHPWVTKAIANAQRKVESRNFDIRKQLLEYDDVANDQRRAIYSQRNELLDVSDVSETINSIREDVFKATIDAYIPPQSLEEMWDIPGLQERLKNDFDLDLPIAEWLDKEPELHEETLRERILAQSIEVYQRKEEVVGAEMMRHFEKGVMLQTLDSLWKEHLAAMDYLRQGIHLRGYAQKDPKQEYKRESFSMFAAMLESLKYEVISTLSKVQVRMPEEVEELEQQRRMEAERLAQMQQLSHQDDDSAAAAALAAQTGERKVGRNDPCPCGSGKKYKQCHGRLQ

Structure (SMILES)	Percent Effect [1]	Percent Effect [2]	Percent Effect [3]	Percent Effect [4]	Percent Effect (Trypanosoma cruzi)	Percent Effect [5]	Percent Effect [6]	Percent Effect (Homo sapiens)	Percent Effect [7]	Percent Effect [8]	Percent Effect [9]
Fc1ccc(CN2CCCC(Cn3cncn3)C2)c2ncccc12 (configuration not stated)	-5.33%	5.2%	-0.904%	8.63%	1.67%	-1.38%	12.2%	-1.67%	5.38%	11.1%	1.09%
CCn1cc(NC(=O)NCC(c2cccc(F)c2)N(C)C)cn1 (configuration not stated)	0.401%	13.2%	0.674%	6.49%	-0.752%	0.383%	4.68%	-12.5%	11.3%	21.9%	-5.78%
Cc1nc(CN2CCN(C(=O)COCc3ccccc3)CC2)no1	-3.03%	5.41%	-6.7%	10.7%	5.96%	0.744%	9.19%	-1.99%	-2.15%	3.7%	-7.9%
Cc1ncc(CNC(=O)Cc2ccc(Cl)cc2)c(C2CCCN2C)n1 (configuration not stated)	-5.53%	-1.35%	18.1%	5%	-2.96%	-2.55%	8.74%	1.58%	-1.07%	-1.3%	0.76%
Cc1nc(C)n(CC2CCCCN2Cc2ncc(C(C)(C)C)o2)n1 (configuration not stated)	-2.22%	31.2%	-8%	-3.37%	5.62%	-2.13%	19.1%	10.5%	7.77%	24.4%	-10.7%
Cc1ccc(-c2nnc(SCC(=O)O)n2-c2ccc(C)cc2)cc1	-2.58%	13.3%	1.28%	2.44%	3.74%	1.17%	13.8%	28.5%	6.38%	-98.7%	-3.8%
CN(Cc1ccco1)Cc1cncc2c1CCN(c1ncccn1)C2	-0.988%	8%	-6.54%	-2.14%	3.86%	-48.6%	14.9%	-4.67%	-1.04%	2.5%	-2.02%
CC(C)Cc1nc(OCC(=O)O)c(C#N)c2c1CCC2	1.44%	9.33%	-5.52%	-3.77%	1.57%	-2.29%	9.24%	3.54%	-1.06%	2.56%	-8.05%
CC(C)C(C(=O)N1CCCN(Cc2cnn(C)c2)CC1)n1cncn1 (configuration not stated)	-1.34%	0%	2.52%	2.77%	-5.8%	2.76%	7.82%	-12.4%	1.07%	-1.24%	2.06%
CC1(C)Cc2ccccc2-c2nc(NCCO)[nH]c(=O)c21	-5.03%	13.2%	56%	4.58%	-3.02%	3.55%	20%	31.2%	6.38%	13%	-12.3%
CC(Cn1cccn1)NC(=O)CCc1ccc(S(N)(=O)=O)cc1 (configuration not stated)	-7.11%	18.2%	-0.578%	3.31%	6.37%	-2.74%	7.03%	11%	6.67%	23.5%	-9.46%
Cc1ccc(Cn2ccc(NS(C)(=O)=O)n2)cc1	-6.83%	5.2%	-4.69%	-0.383%	-2.46%	-5.52%	9.32%	-2.78%	3.23%	13.6%	1.11%
COc1cccc(-c2noc(-c3ccc(NCC4CC4)nc3)n2)c1OC	-6.26%	0%	-3.38%	6.76%	8.47%	2.08%	11%	31.3%	4.92%	13.6%	-1.62%
CCc1nccn1C1CCCN(C(=O)c2cnn(C)c2C2CC2)C1 (configuration not stated)	-5.61%	8.11%	-0.679%	1.6%	-6.51%	-4.41%	6.49%	23.9%	3.45%	6.17%	-2.99%
CCOCC1CN(C(=O)c2cscn2)Cc2nnn(CC3CC3)c21 (configuration not stated)	-0.829%	10.8%	1.84%	-5.91%	0.88%	4.14%	18.4%	-1.13%	2.16%	7.69%	-1.63%
Cc1cnn(CCNCC(=O)NCC2(c3ccccc3)CCC2)c1	-3.26%	10.4%	0.236%	-13.1%	-5.19%	-3.58%	12.4%	11.5%	12.4%	14.1%	-19.9%
COc1cn(-c2ccccc2)nc1C(=O)NCCCN1CCCC(C)C1 (configuration not stated)	-5.93%	0%	1.22%	18%	2.62%	0.356%	-2.2%	5.68%	4.85%	9.76%	-1.59%
CC(C)n1ccnc1C1CCN(Cc2ccc(Cl)c(F)c2)CC1	-4.75%	5.2%	1.93%	15.3%	0.885%	-4.14%	12.5%	18.3%	6.45%	8.64%	0.763%
CCC(CC)c1cc(CNC(=O)N2CCOCC2CC)on1 (configuration not stated)	-3.39%	0%	-0.644%	2.45%	7.33%	-1.24%	0.0858%	-31.4%	0%	1.24%	-0.017%
c1coc(-c2nnc(CN3CCCC(CN4CCCCCC4)C3)o2)c1 (configuration not stated)	-4.64%	7.89%	0.651%	1.71%	8.67%	-7.1%	-1.25%	4.66%	5.32%	10.4%	-3.8%
O=C([C@H]1C[C@H]2OCC[C@H]2N(C(=O)c2ccncc2)C1)N1CCCCO1	-6.09%	16%	-5.71%	-0.495%	6.56%	-43.9%	6.33%	-5.77%	4.17%	5%	-6.72%
COc1ccc(NC(=O)Cn2nc(C)ccc2=O)cc1OC	-3.84%	-1.33%	2.94%	4.69%	-0.786%	-5.46%	7.39%	-3.33%	3.17%	5.13%	0.459%
